# Laboratory results reported in the supplement of paper PMC4166925.
# ± gives the standard deviation of the averaged measurements. In all, about 33,000 sequences were measured (“E-score (dimensionless, -0.5 to 0.5)”: median about -0.049, highest 2% from about 0.37 on). This excerpt belongs to a sample that is enriched for the highest values.
# System: T1, PmTbr T-box DNA-binding domain (GST fusion)
# T1 sequence: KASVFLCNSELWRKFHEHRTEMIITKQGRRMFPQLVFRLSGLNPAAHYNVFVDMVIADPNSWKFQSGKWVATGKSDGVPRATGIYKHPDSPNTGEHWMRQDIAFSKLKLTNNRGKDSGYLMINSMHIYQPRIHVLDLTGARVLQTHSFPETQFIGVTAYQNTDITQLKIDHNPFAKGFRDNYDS
# Test: PBM E-score of 8-mer (E-score (dimensionless, -0.5 to 0.5)); Tbr is Tbrain of the sea star Patiria miniata (Pm) or the sea urchin Strongylocentrotus purpuratus (Sp); higher = stronger binding preference
# Details: the construct has about 5 more residues each side
# In short: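 GST-fused Tbr T-box DNA-binding domains (the whole T-box plus about five flanking residues) were expressed in BL21 E. coli at 20 °C and purified by glutathione affinity chromatography. Universal Agilent oligonucleotide arrays were made double-stranded by primer extension, incubated with 200 nM protein in PBS (pH 7.5), then scanned and quantified. Every ungapped 8-mer was scored from probe intensities. The Universal PBM Analysis Suite gave each word an enrichment E-score, averaged over duplicate arrays.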
row,Sequence,PBM E-score of 8-mer
1,ACCTAGTG,0.223 ± 0.013
2,CACCTAAG,0.381 ± 0.021
3,AGGTGATA,0.468 ± 0.0054
4,ACCAGGTA,-0.0585 ± 0.034
5,AGTGTCAA,0.447 ± 0.0063
6,ACAGGGCG,0.0776 ± 0.037
7,GTGCTAAC,0.453 ± 0.0072
8,CCGACATC,-0.0298 ± 0.027
9,CAATGTCG,0.119 ± 0.014
10,GAAGGTCC,-0.1794 ± 0.0013
11,GTACTTAA,-0.16 ± 0.011
12,ATCTCTCA,0.226 ± 0.023
13,GGGTGGCA,0.322 ± 0.024
14,CAGTTTAA,-0.0321 ± 0.037
15,AGGCGACG,0.268 ± 0.0026
16,ACACACAT,0.288 ± 0.013
17,TCTGCGAA,0.201 ± 0.038
18,ATAGCACA,0.174 ± 0.035
19,GAGGGTGC,0.389 ± 0.018
20,ACACCACT,0.254 ± 0.012
21,ATCACTAG,0.0709 ± 0.015
22,ACTTGTGA,0.411 ± 0.0095
23,CACCTATA,0.377 ± 0.018
24,ACCACCCC,0.191 ± 0.072
25,CCGTGCTA,0.263 ± 0.0013
26,ACAGTTAG,0.0702 ± 0.027

row,Sequence,PBM E-score of 8-mer
1,CTTTCACA,0.444 ± 0.0053
2,CTGGGCCA,-0.217 ± 0.042
3,CCCACCCG,0.105 ± 0.0088
4,GCCGACAC,0.382 ± 0.03
5,AATCTCAC,0.382 ± 0.0088
6,GGAGACAC,0.142 ± 0.084
7,ATCCAGCA,-0.175 ± 0.032
8,CTTTGCGA,0.0629 ± 0.022
9,CAGGAGAC,-0.136 ± 0.017
10,ACCATTCG,0.233 ± 0.04
11,AGGCGCGG,0.242 ± 0.019
12,GACGTCTC,-0.235 ± 0.013
13,ATGAGAAA,-0.182 ± 0.17
14,GGGTGCTA,0.4326 ± 0.0028
15,GCACCACA,0.133 ± 0.047
16,ACCACCCG,0.189 ± 0.017
17,CACTTGTA,0.0949 ± 0.008
18,ATAGCACC,0.416 ± 0.012
19,CACACACA,0.303 ± 0.0096
20,CCGACGCA,-0.0454 ± 0.012
21,GACCTTTA,-0.207 ± 0.088
22,TCTTGCCA,0.0678 ± 0.023
23,GATCACGC,0.287 ± 0.017
24,CGTCACAA,0.175 ± 0.033
25,ACACCTGA,0.4657 ± 0.0021
26,CACACCAA,0.3718 ± 0.0018

row,Sequence,PBM E-score of 8-mer
1,ATGTCGCA,0.254 ± 0.049
2,GGAAACCA,-0.1389 ± 0.00081
3,CTGTTATA,0.184 ± 0.016
4,ACGCACCA,0.0123 ± 0.072
5,CGAGGTTA,0.0486 ± 0.017
6,ATATACGG,-0.038 ± 0.039
7,GTAGGTTA,-0.189 ± 0.025
8,GGTGCGGA,0.405 ± 0.015
9,GACCTGCA,0.0626 ± 0.036
10,AACACATC,0.378 ± 0.013
11,GCTCACAA,0.132 ± 0.037
12,GTCTCTCA,0.0943 ± 0.0041
13,CGGCTGTC,0.0205 ± 0.07
14,ACGAGAGG,0.0873 ± 0.05
15,AAATAGGA,-0.294 ± 0.053
16,ATGTCGGA,-0.0551 ± 0.054
17,CATTACCA,-0.0668 ± 0.0072
18,CCAGTGTC,0.0539 ± 0.05
19,AGCGAATA,0.0489 ± 0.053
20,ATTAGAAG,-0.226 ± 0.053
21,CCAGAGGC,0.0947 ± 0.07
22,ACCCCAGT,-0.138 ± 0.1
23,CGCGCGAA,0.3963 ± 0.00041
24,ATTCGCAG,0.297 ± 0.024
25,ATGTTATA,-0.0814 ± 0.076
26,CAGCCCTG,-0.294 ± 0.015

row,Sequence,PBM E-score of 8-mer
1,CCCACACG,0.0862 ± 0.0074
2,AGTTGTGG,0.122 ± 0.039
3,GACACTGA,0.157 ± 0.016
4,CTTCTCAC,0.365 ± 0.01
5,AGCACCGC,0.0529 ± 0.038
6,ACGTGTCA,0.4563 ± 0.0033
7,ACACTCCG,0.3818 ± 0.0019
8,CTGTCGGA,0.101 ± 0.044
9,GAGCGAAC,0.0537 ± 0.089
10,CACTTCCC,0.3321 ± 0.00048
11,CACTGTGG,-0.16 ± 0.098
12,CCCCTACG,-0.0948 ± 0.0047
13,AGCAGGTA,-0.0669 ± 0.01
14,AGTTAACA,0.334 ± 0.013
15,TGTGCAAA,0.197 ± 0.043
16,CATAACAA,0.0483 ± 0.038
17,GTGTTAAC,0.438 ± 0.017
18,CCCACCTA,0.184 ± 0.016
19,CATCGCAC,0.373 ± 0.023
20,CACGTGTC,0.385 ± 0.0079
21,TAGGCCAA,-0.298 ± 0.065
22,GGTTGTCA,0.342 ± 0.0085
23,CGTTAACC,0.0384 ± 0.0052
24,CCTGGCAC,0.371 ± 0.019
25,CACTTCGG,0.363 ± 0.015
26,AGGGTGAG,0.137 ± 0.097

row,Sequence,PBM E-score of 8-mer
1,AAATGGGC,0.0759 ± 0.0097
2,AGACCTCT,-0.301 ± 0.015
3,AACACGGC,0.162 ± 0.017
4,GGGGCTGA,-0.1789 ± 0.00037
5,CCCACCAC,-0.0276 ± 0.048
6,ACACTTCG,0.427 ± 0.0093
7,CGGTGCCA,0.195 ± 0.0034
8,AACTCTCG,-0.128 ± 0.018
9,CAGGTGCA,0.277 ± 0.021
10,CAAATACA,-0.164 ± 0.0057
11,AAAAGCTT,-0.0359 ± 0.065
12,AAGAAGTC,0.0125 ± 0.0032
13,GACAAGGC,0.101 ± 0.025
14,GGGCCCAA,-0.154 ± 0.022
15,TCTGTGAA,0.253 ± 0.0052
16,GTTGCGAA,0.389 ± 0.015
17,TAATTCAA,-0.292 ± 0.037
18,AGCAACCT,-0.0154 ± 0.04
19,AACTTCAC,0.0623 ± 0.061
20,ATCGAAAC,-0.0958 ± 0.024
21,GGTGTGAC,0.4864 ± 0.0033
22,ACACTCTG,0.2899 ± 0.00065
23,CGTGACAG,0.27 ± 0.015
24,CCGCTACG,-0.186 ± 0.064
25,ACAGCTAC,0.115 ± 0.032
26,CGTGACAC,0.398 ± 0.02

row,Sequence,PBM E-score of 8-mer
1,ATCTTAAT,-0.171 ± 0.13
2,TGCAGGAA,-0.153 ± 0.036
3,GTGATAGA,0.297 ± 0.042
4,GGTGTAAC,0.363 ± 0.027
5,AAACCATC,-0.0959 ± 0.018
6,CGTGAGAC,0.258 ± 0.044
7,ACATTCGC,0.267 ± 0.042
8,ATCACCCG,0.194 ± 0.02
9,GAAAATAA,-0.0661 ± 0.086
10,ATGACAAA,-0.0227 ± 0.073
11,AACCTAGC,0.088 ± 0.041
12,CTCGTCCC,-0.303 ± 0.016
13,CTTTGGCA,0.288 ± 0.017
14,GCACCAGA,-0.03 ± 0.061
15,AATTGGGA,-0.0137 ± 0.033
16,GTCAACAA,0.293 ± 0.013
17,GCTTTCTA,-0.0965 ± 0.11
18,CAGGTGAG,0.422 ± 0.007
19,ACTTGTTG,0.332 ± 0.018
20,ATGTCACG,0.262 ± 0.012
21,GCGCGTGA,0.322 ± 0.0044
22,CGTGCAAA,0.11 ± 0.0028
23,AATGTTAT,-0.00229 ± 0.038
24,ACTTGTCA,0.4044 ± 0.0039
25,CCCACGCC,0.08239 ± 0.00072
26,TCGCACCA,0.44 ± 0.0079

row,Sequence,PBM E-score of 8-mer
1,CACCTCAC,0.4504 ± 0.0025
2,AGTGCGTC,-0.147 ± 0.029
3,AAGCGTGA,0.401 ± 0.018
4,GACACGTC,0.373 ± 0.021
5,AGGCAAAT,-0.324 ± 0.053
6,ACACATCA,0.299 ± 0.017
7,CACCTGTA,0.391 ± 0.009
8,ATCACCCC,0.289 ± 0.028
9,CACCTCCG,0.447 ± 0.0095
10,AGGTGTGC,0.44 ± 0.0051
11,GACAACAC,0.391 ± 0.014
12,GTAGTCGA,-0.0608 ± 0.0079
13,CGACCTCG,0.14 ± 0.074
14,TGGCTGAA,-0.23 ± 0.083
15,CACTTGCG,0.376 ± 0.019
16,CGCTAACC,0.256 ± 0.017
17,AAGGGATT,-0.212 ± 0.11
18,CACAGGTA,0.163 ± 0.029
19,CAGTGCGG,-0.0389 ± 0.1
20,CCTAGATC,-0.0223 ± 0.021
